Common to all, as to assay: NCI-60 one-dose screen, 48 h (100 = growth as untreated, 0 = no growth, -100 = all killed)
Conditions in all cases: 10 µM

In assay [1] the test system is BT-549 breast.
For assay [2], the system named is MDA-MB-435 melanoma.
Assay [3] has as its system SW-620 colon.
Assay [4] has as its system MCF7 breast.
Assay [5] deals with HCT-116 colon.
Assay [6] has as its system HCC-2998 colon.
The subject of assay [7] is KM12 colon.

Compounds without any hit were thinned out: in the full panel of roughly 83,000, 20% have a hit.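 Single-concentration screen, 48 h exposure, 96-well plates. Endpoint: percent growth. Below 10 = active.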 Unmarked numbers belong to inactive results. Calls of active or inactive are those of the source.

Regarding `c1ccc2c(c1)oc1c3c(ccc12)NCCC3`, the growth in assay [1] is 89.5%; in assay [2] it was 106%; in assay [3], 103%; in assay [4], 40.9%; in assay [5] it was 95.7%; in assay [6], 97.2%.

For `O=C1/C(=C/c2ccc(Cl)cc2)SC(=Nc2ccc(Cl)cc2)N1Cc1nc2ccccc2[nH]1`, the growth in assay [1] was 104%; in assay [2], 76.3%; in assay [3], 74.9%; in assay [4] it was 59%; in assay [5], 53.8%; in assay [6] it was 62%. For the same compound, the growth in assay [7] was 76.7%.

On to `O=C1CC[C@@H]2CCCC[C@@H]2C1`, for which the growth was 136% in assay [1]; 103% in assay [2]; 108% in assay [3]; 97.2% in assay [4]; 104% in assay [5]; 112% in assay [6]. Moreover, the growth in assay [7] was 112%.

Turning to `COc1cc(-c2cc(C(=O)N3CCN(C(=O)c4ccccc4NCc4ccco4)CC3)nc3cc(-c4ccccc4)nn23)cc(OC)c1OC`, the growth in assay [1] was 35.6%; in assay [2], -34.6% (active); in assay [3], 14.2%; in assay [4], 16.3%; in assay [5] it was 20%; in assay [6], 66.3%. Besides, in assay [7], the growth is 13.1%.

For the compound `O=C(c1ccc(Cl)cc1Cl)N1CCOCC1`, the growth was 92.3% in assay [1]; 104% in assay [2]; 102% in assay [3]; 97.6% in assay [4]; 93.8% in assay [5]; 106% in assay [6]. Further, the growth in assay [7] is 110%.

For `Cc1occc1-c1nnc(SCC(=O)c2ccc(NC(=O)CC(C)C)cc2)o1`, the growth in assay [1] is 108%; in assay [2] it was 97.9%; in assay [3] it was 108%; in assay [4] it was 107%; in assay [5], 109%; in assay [6], 74.5%. Further, the growth in assay [7] was 99.4%.

On to `COc1ccc(NC(=O)Cc2nc3nc4sc(C)c(C)c4c(=O)n3[nH]2)cc1`, for which the growth in assay [1] was 103%; in assay [2] it was 105%; in assay [3] it was 104%; in assay [4], 96%; in assay [5] it was 101%; in assay [6] it was 98.1%. The growth in assay [7] was 104%.

Turning to `CCOC(=O)c1ccc(NC(=O)Nc2ncc(Cl)cc2Cl)cc1`, the growth was 106% in assay [1]; 90.8% in assay [2]; 102% in assay [3]; 97.8% in assay [4]; 83.9% in assay [5]; 96.2% in assay [6]. Moreover, the growth in assay [7] was 102%.

As to `Nc1c(C(=O)Nc2cccc3ccccc23)sc2nc3c(cc12)C(=O)CCC3`, the growth in assay [1] was 57%; in assay [2] it was -37.3% (active); in assay [3] it was 21.3%; in assay [4], 13.6%; in assay [5], 17.5%; in assay [6] it was 11.9%. For the same compound, the growth in assay [7] is 25.9%.

For the compound `CC12O[C@H](C[C@@H](O)[C@H]1O)n1c3ccccc3c3c4c(c5c6ccccc6n2c5c31)C(=O)N(CCCN)C4=O`, the growth is 72.9% in assay [1]; 32.5% in assay [2]; 20.4% in assay [3]; 12.2% in assay [4]; 13.4% in assay [5]; 44.8% in assay [6]. Also, the growth in assay [7] is 38%.

Regarding `COc1ccc(Cl)cc1C(=O)Nc1nc2ccc(Cl)cc2s1`, the growth in assay [1] was 97.7%; in assay [2], 97.6%; in assay [3], 101%; in assay [4], 41.7%; in assay [5] it was 53.2%; in assay [6] it was 102%. Moreover, the growth in assay [7] is 94.8%.

Regarding `Clc1ccc2c(NCCCNc3nccc(Nc4ccc(Br)cc4)n3)ccnc2c1`, the growth in assay [1] was 4.45% (active); in assay [2] it was -88.3% (active); in assay [3], -74.4% (active); in assay [4], -98.8% (active); in assay [5] it was -97.5% (active); in assay [6], -91.4% (active). In addition, in assay [7], the growth was -48.6% (active).

With `COc1ccc(-c2nn(-c3cccc(NC(=O)c4ccc(N5CCOCC5)c(C(F)(F)F)c4)c3)cc2-c2ccncc2)cc1Cl`, the growth in assay [1] was 67.9%; in assay [2], 30%; in assay [3], 83.3%; in assay [4] it was 53%; in assay [5], 55.5%; in assay [6], 67.6%. Besides, in assay [7], the growth is 43.7%.

With `O=C(Nc1cccc(-n2cc(-c3ccncc3)c(-c3ccc(O)c(Cl)c3)n2)c1)c1ccc(Cl)c(Cl)c1`, the growth in assay [1] was 68.5%; in assay [2], 47.2%; in assay [3] it was 28.2%; in assay [4], 35.5%; in assay [5], 44.4%; in assay [6] it was 54.3%. Moreover, in assay [7], the growth is 43.9%.

As to `CN(C)CCN=c1nc2c(c(N)n1-c1ccccc1)c(=S)n(-c1ccccc1)c(=S)n2-c1ccccc1`, the growth in assay [1] is 4.45% (active); in assay [2] it was -64.5% (active); in assay [3], -59.1% (active); in assay [4] it was 17.9%; in assay [5], -22.1% (active); in assay [6], -39.6% (active). Further, the growth in assay [7] was 0.204% (active).

For `CCOC(=O)C(NC(=O)C(Cl)Cl)C(O)c1ccccc1` (stereo not drawn), the growth in assay [1] was 112%; in assay [2], 94.9%; in assay [3], 100%; in assay [4], 94.8%; in assay [5], 85.3%; in assay [6], 110%. Further, the growth in assay [7] is 110%.

For `O=C(Nc1cccc(Cl)c1)Nc1nccs1`, the growth was 90.1% in assay [1]; 62% in assay [2]; 103% in assay [3]; 57.8% in assay [4]; 94% in assay [5]; 89.7% in assay [6]. Also, the growth in assay [7] was 81.2%.

With `CN(C)CCOc1nc2ccccc2c2c1-c1ccc(Cl)cc1C2=O`, the growth in assay [1] is 52.1%; in assay [2], -41.6% (active); in assay [3], -60.8% (active); in assay [4] it was -38.7% (active); in assay [5], 1.69% (active); in assay [6], -53.6% (active). In addition, in assay [7], the growth is -45.2% (active).

For `S=C1SCC(c2ccccc2)S1` (stereo not drawn), the growth in assay [1] is 109%; in assay [2], 102%; in assay [3], 111%; in assay [4], 99.4%; in assay [5], 107%; in assay [6] it was 114%. In addition, the growth in assay [7] was 117%.

Turning to `COc1ccc(NC(=O)CSc2nc3ccccc3c(=O)n2CCc2ccccc2)cc1`, the growth was 91.8% in assay [1]; 90.5% in assay [2]; 89.1% in assay [3]; 89.9% in assay [4]; 87.6% in assay [5]; 106% in assay [6]. Further, the growth in assay [7] is 84.4%.

Take `Cc1cc(N(CCCNc2ccnc3cc(Cl)ccc23)Cc2cccs2)nc(Cl)n1`: the growth in assay [1] was 33.7%; in assay [2], 48.9%; in assay [3], 32.9%; in assay [4], 40.8%; in assay [5], 21.4%; in assay [6], 36.8%. Moreover, the growth in assay [7] is 39.1%.

With `c1ccc(CP(Cc2ccccc2)c2ccccc2)cc1`, the growth in assay [1] was 96.2%; in assay [2] it was 75.5%; in assay [3], 105%; in assay [4] it was 96.7%; in assay [5], 100%; in assay [6], 101%. Moreover, the growth in assay [7] is 103%.

For the origin of these results see PubChem BioAssay (NCI).
